Values joined by “and” are separate entries in the source; they are usually repeats but may differ in a detail not shown here. Equal entries are not always repeated. Results filed as inconclusive are left out. Active and inactive are the calls of the source. Unless noted, calls follow the shape of the dose curve; as a rule, active = well fitted curve in the direction sought with a large enough effect in the repeat runs; inconclusive = weak or mixed curves; inactive = no such curve, though single readings can be large; an effect the other way counts as inactive or inconclusive.
Columns and labels:
[1] = qHTS assay to identify small molecule antagonists of the glucocorticoid receptor (GR) signaling pathway - cell viability counter screen (AID 720693); also: nearly all actives have a fitted effect of over 55% in size; also: potency is read from the fitted curve at half-maximal effect
[2] = qHTS assay for identifying genotoxic compounds that show differential cytotoxicity against isogenic chicken DT40 cell lines with known DNA damage response pathways - wild type cell line (AID 743012); also: nearly all actives have a fitted effect of over 60% in size; also: potency is read from the fitted curve at half-maximal effect
Method in brief: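 Wild type DT40, 300 cells/well, ~0.5 h settle at 37 C/5% CO2; compounds in DMSO added by pintool; 40 h at 37 C/5% CO2; CellTiter-Glo, 30 min RT; luminescence.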

[3] = qHTS assay for identifying genotoxic compounds that show differential cytotoxicity against isogenic chicken DT40 cell lines with known DNA damage response pathways - Rev3 mutant cell line (AID 743014); also: nearly all actives have a fitted effect of over 55% in size; also: potency is read from the fitted curve at half-maximal effect
[4] = qHTS assay for identifying genotoxic compounds that show differential cytotoxicity against isogenic chicken DT40 cell lines with known DNA damage response pathways - Rad54/Ku70 mutant cell line (AID 743015); also: nearly all actives have a fitted effect of over 60% in size; also: potency is read from the fitted curve at half-maximal effect
[5] = molecular target: Androgen receptor (Homo sapiens) (UniProt P10275); test: qHTS assay to identify small molecule antagonists of the androgen receptor (AR) signaling pathway (AID 743035; active = well fitted inhibition curve with a large enough effect in the signal ratio in the repeat runs, not every such curve was filed as active; the % refers to the signal ratio; also: potency is read from the fitted curve at half-maximal effect)
Method in brief: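 Fluorescence from a beta-lactamase FRET substrate (LiveBLAzer B/G, 2 h, room temperature) measured inhibition of R1881-stimulated signaling in GeneBLAzer AR-UAS-bla HEK293 cells exposed to compound for 16 h at 37C.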

[6] = molecular target: Androgen receptor (Homo sapiens) (UniProt P10275); test: qHTS assay to identify small molecule agonists of the androgen receptor (AR) signaling pathway using the MDA cell line (AID 743040; also: nearly all actives have a fitted effect of over 20% in size)
Method in brief: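 Human breast carcinoma MDA-kb2 reporter cells (MMTV-luc, AR/GR elements) were treated for 16 h at 37C in 0% CO2 following a 5 h settling period. Signal was quantified by ONE-Glo luminescence.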

[7] = qHTS assay to identify small molecule antagonists of the androgen receptor (AR) signaling pathway - cell viability counter screen (AID 743033; also: nearly all actives have a fitted effect of over 45% in size)
[8] = qHTS assay to identify small molecule antagonists of the androgen receptor (AR) signaling pathway using the MDA cell line - cell viability counter screen (AID 743041; also: nearly all actives have a fitted effect of over 45% in size; also: potency is read from the fitted curve at half-maximal effect)
Method in brief: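 Same-well cytotoxicity was assessed by CellTiter-Fluor in MDA-kb2 AR-luc cells after 16 h of compound treatment under R1881 agonism.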

[9] = molecular target: Androgen receptor (Homo sapiens) (UniProt P10275); test: qHTS assay to identify small molecule agonists of the androgen receptor (AR) signaling pathway (AID 743036; active = well fitted activation curve with a large enough effect in the signal ratio in the repeat runs, with a control signal flat, not every such curve was filed as active; the % refers to the signal ratio)
Method in brief: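 Agonist activity was scored by beta-lactamase reporter fluorescence in stably transfected HEK293 cells exposed to compounds for 16 h at 37C and 5% CO2. Substrate loading took 2 h at room temperature.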

[10] = molecular target: Androgen receptor (Homo sapiens) (UniProt P10275); test: qHTS assay to identify small molecule antagonists of the androgen receptor (AR) signaling pathway using the MDA cell line (AID 743042; also: nearly all actives have a fitted effect of over 55% in size)
Method in brief: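 MDA-kb2 breast carcinoma cells carrying MMTV-luciferase (AR/GR responsive) were co-treated with compounds and the agonist R1881 for 16 h at 37C. Inhibition read as ONE-Glo luminescence; CellTiter-Fluor fluorescence measured in parallel for cytotoxicity.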

Measured: Potency

Androgen receptor (Homo sapiens), sequence (P10275 whole entry, looked up): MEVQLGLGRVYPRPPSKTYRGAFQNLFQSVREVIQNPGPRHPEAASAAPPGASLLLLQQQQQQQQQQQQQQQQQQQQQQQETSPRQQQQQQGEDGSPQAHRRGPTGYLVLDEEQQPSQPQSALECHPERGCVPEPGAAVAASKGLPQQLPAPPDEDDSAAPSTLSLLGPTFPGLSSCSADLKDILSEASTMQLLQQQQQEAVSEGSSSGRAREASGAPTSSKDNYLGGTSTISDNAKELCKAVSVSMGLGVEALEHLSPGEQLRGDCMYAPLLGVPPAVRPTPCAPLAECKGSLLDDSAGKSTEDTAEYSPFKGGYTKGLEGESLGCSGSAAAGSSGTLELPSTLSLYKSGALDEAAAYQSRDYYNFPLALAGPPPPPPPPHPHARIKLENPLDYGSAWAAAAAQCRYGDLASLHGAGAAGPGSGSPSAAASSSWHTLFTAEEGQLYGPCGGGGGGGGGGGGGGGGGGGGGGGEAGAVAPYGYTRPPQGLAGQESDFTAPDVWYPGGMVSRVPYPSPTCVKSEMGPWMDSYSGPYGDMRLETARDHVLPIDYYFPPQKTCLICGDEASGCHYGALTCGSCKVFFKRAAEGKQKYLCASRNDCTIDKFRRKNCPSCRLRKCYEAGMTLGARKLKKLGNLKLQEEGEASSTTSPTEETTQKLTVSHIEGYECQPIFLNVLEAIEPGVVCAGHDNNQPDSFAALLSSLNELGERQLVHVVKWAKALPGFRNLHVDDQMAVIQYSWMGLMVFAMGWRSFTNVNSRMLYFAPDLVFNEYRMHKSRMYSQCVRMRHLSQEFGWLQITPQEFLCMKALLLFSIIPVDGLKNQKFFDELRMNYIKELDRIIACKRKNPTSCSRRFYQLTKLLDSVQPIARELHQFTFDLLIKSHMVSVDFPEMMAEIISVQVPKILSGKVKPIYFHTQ

C=C[C@]1(C)C[C@@H](OC(=O)CSC(C)(C)CNC(=O)[C@H](N)C(C)C)[C@]2(C)[C@H](C)CC[C@]3(CCC(=O)[C@H]32)[C@@H](C)[C@@H]1O
active: [2] 0.188 µM | [3] 0.335 µM | [4] 0.376 µM | [5] 23.9 µM
inactive: [1] | [6]

Cc1onc(-c2ccccc2)c1C(=O)N[C@@H]1C(=O)N2[C@@H]1SC(C)(C)[C@@H]2C(=O)O
inactive: [1] | [2] | [3] | [4] | [7] | [8]

OCCO[C@@H]1[C@@H](O)[C@H](O)[C@@H](CO)O[C@@H]1O
inactive: [1] | [2] | [3] | [4] | [7] | [8]

CCCCCCCCCCCCCCCCCC(=O)OCC(C)O (configuration not stated)
inactive: [1] | [2] | [3] | [4] | [7]
active: [8] 26.6 µM

Cc1cc(O)c2c(c1)O[C@@]1(C)CC[C@H]3C(C)(C)CCCC34CO[C@@H]2[C@H]41 (some centres not stated)
active: [1] 23.9 µM | [2] 13.3 µM | [3] 10.6 µM | [4] 13.3 µM | [5] 23.9 µM
inactive: [9] | [6]

CCC(C)(C)OC(=O)N[C@@H](Cc1c[nH]c2ccccc12)C(=O)N[C@@H](CCSC)C(=O)N[C@@H](CC(=O)O)C(=O)N[C@@H](Cc1ccccc1)C(N)=O
inactive: [1] | [2] | [3] | [4] | [7] | [8]

N#Cc1ccc2c(c1)N(CCCN1CCC(O)CC1)c1ccccc1S2
inactive: [1] | [6]
active: [2] 18.8 µM | [3] 26.6 µM | [4] 21.1 µM

O=C(O)c1nc(=O)[nH]c(=O)[nH]1
not listed: [7]
inactive: all other assays above

CN=C(NC)NCc1ccccc1
inactive: [1] | [2] | [3] | [4] | [7] | [8]

C=C1CC[C@@H]2[C@](C)(CO)[C@H](O)CC[C@@]2(C)[C@@H]1C/C=C1/C(=O)OC[C@H]1O
inactive: [1] | [9] | [6] | [8]
active: [2] 5.96 µM | [3] 8.41 µM | [4] 5.96 µM

CC1(C)S[C@@H]2[C@H](NC(=O)[C@H](N)c3ccccc3)C(=O)N2[C@H]1C(=O)OCOC(=O)[C@@H]1N2C(=O)C[C@H]2S(=O)(=O)C1(C)C
inactive: [1] | [2] | [3] | [4] | [7] | [8]

CCOC(=O)[C@H](CCc1ccccc1)N[C@@H](C)C(=O)N1CC2(C[C@H]1C(=O)O)SCCS2
inactive: [1] | [2] | [3] | [4] | [7] | [8]

CC1=C(/C=C/C(C)=C/C=C/C(C)=C/C=C/C=C(C)/C=C/C=C(C)/C=C/C2=C(C)C(=O)CCC2(C)C)C(C)(C)CCC1=O
inactive: [1] | [2] | [3] | [4] | [7] | [8]

CN(C)CCCN1c2ccccc2C(C)(C)c2ccccc21
active: [2] 18.8 µM | [3] 26.6 µM | [4] 21.1 µM
not listed: [7] | [8]
inactive: all other assays above

CO/N=C(\C(=O)N[C@@H]1C(=O)N2C(C(=O)O)=C(CSC(=O)c3ccco3)CS[C@H]12)c1csc(N)n1
not listed: [7]
inactive: all other assays above

CCCCCc1ccc(C)cc1O
not listed: [5] | [7]
inactive: all other assays above

CCC(Cc1c(I)cc(I)c(O)c1I)C(=O)O (configuration not stated)
not listed: [7]
inactive: all other assays above

OCCN1CCN(CC/C=C2/c3ccccc3Sc3ccc(Cl)cc32)CC1
active: [2] 9.02 µM | [3] 11.4 µM | [4] 11.4 µM
not listed: [7]
inactive: all other assays above

CN(C)CC/C=C1/c2ccccc2CSc2ccccc21
active: [2] 11.4 µM | [3] 12.7 µM | [4] 12.7 µM
not listed: [5] | [7]
inactive: all other assays above

CCOC(=O)CCC(=O)O[C@H]1[C@H](O[C@@H]2[C@@H](C)[C@H](O[C@H]3C[C@@](C)(OC)[C@@H](O)[C@H](C)O3)[C@@H](C)C(=O)O[C@H](CC)[C@@](C)(O)[C@H](O)[C@@H](C)C(=O)[C@H](C)C[C@@]2(C)O)O[C@H](C)C[C@@H]1N(C)C
not listed: [7]
inactive: all other assays above

CCN(CC)CCOCCOC(=O)C(CC)(CC)c1ccccc1
inactive: [1] | [8]
active: [2] 3.35 µM | [3] 1.88 µM | [4] 4.73 µM

CO[C@H]1C[C@H](O[C@H]2[C@H](C)O[C@@H](O[C@@H]3/C(C)=C/C[C@@H]4C[C@@H](C[C@]5(C=C[C@H](C)[C@@H](C6CCCCC6)O5)O4)OC(=O)[C@@H]4C=C(C)[C@@H](O)[C@H]5OC/C(=C\C=C\[C@@H]3C)[C@]54O)C[C@@H]2OC)O[C@@H](C)[C@@H]1O
inactive: [8]
active: [1] 7.56 µM | [2] 5.31 µM | [3] 6.68 µM | [4] 5.96 µM

C#C[C@]1(OC(C)=O)CC[C@H]2[C@@H]3CCC4=CC(=O)CC[C@@H]4[C@H]3CC[C@@]21C
inactive: [8]
active: [1] 6.01 µM | [2] 4.22 µM | [3] 10.6 µM | [4] 8.41 µM

CO[C@H]1C=CO[C@@]2(C)Oc3c(C)c(O)c4c(O)c(c5c(nc6cc(C)ccn65)c4c3C2=O)NC(=O)/C(C)=C\C=C[C@H](C)[C@H](O)[C@@H](C)[C@@H](O)[C@@H](C)[C@H](OC(C)=O)[C@@H]1C
active: [2] 26.6 µM | [3] 23.7 µM | [4] 29.8 µM
inactive: [1] | [8]

CO[C@@H]1[C@@H](O[C@@H]2O[C@H](C)[C@@H](O[C@H]3C[C@@](C)(O)[C@@H](OC(=O)CC(C)C)[C@H](C)O3)[C@H](N(C)C)[C@H]2O)[C@@H](CC=O)C[C@@H](C)[C@@H](O)/C=C/C=C/C[C@@H](C)OC(=O)C[C@H]1O
active: [2] 2.66 µM and 3.76 µM | [3] 5.96 µM and 7.5 µM | [4] 6.68 µM and 9.44 µM
inactive: [1] | [8]

FCOC(C(F)(F)F)C(F)(F)F
inactive: [1] | [2] | [3] | [4] | [8]

CCCCCCCCCCCC(=O)N(CCO)CCO
active: [2] 29.8 µM | [3] 26.6 µM | [4] 26.6 µM
inactive: [1] | [8]

CC(=O)Oc1cc(C)c(OC(C)=O)c2ccccc12
active: [2] 21.1 µM | [3] 23.7 µM | [4] 23.7 µM
inactive: [1] | [8]
